Inconclusive results are not listed. A call without a number means that no potency is given here. Unmarked numbers belong to inactive results. The source made the active and inactive calls. Calls come from the whole dose curve.
Test: qHTS assay to identify small molecule agonists of the hypoxia (HIF-1) signaling pathway - cell viability counter screen (AID 1224844); note: nearly all actives have a fitted effect of over 50% in size
Conditions: HRE-bla ME-180 viability, CellTiter-Glo luminescence, 17 h; series mostly up to 76.8 µM
Source text: National Center for Advancing Translational Sciences [NCATS]
NIH Chemical Genomics Center [NCGC]
U.S. Environmental Protection Agency [EPA]
National Institutes of Environmental Health Sciences [NIEHS]
National Toxicology Program [NTP]
U.S. Food and Drug Administration [FDA]
Hypoxia-inducible factor-1 (HIF-1) is the major hypoxia-regulated transcription factor that controls cellular responses to low oxygen concentration. HIF-1 is composed of two subunits: hypoxia responsive HIF-1-alpha and constitutively expressed HIF-1-beta, which is also known as aryl hydrocarbon receptor nuclear translocator. During hypoxic conditions, HIF-1-alpha heterodimerizes with HIF-1-beta and translocates into the nucleus where the HIF-1 complex binds to the hypoxia-response element (HRE) and activates expression of target genes such as VEGF (vascular endothelial growth factor). The HIF-1 pathway is essential to normal growth and development, and is involved in the pathophysiology of cancer, inflammation, and ischemia.
Using a beta-lactamase reporter-gene under control of the hypoxia response element, a cell-based assay [CellSensor(TM) HRE-bla ME-180 from Life Technologies, Carlsbad, CA] was used to measure hypoxia-induced signaling. Tox21 10K library compounds were measured for their ability to induce the reporter gene activity. The cytotoxicity of the Tox21 compound library against HRE-bla ME-180 cell line was tested in parallel by measuring cell viability using CellTiter-Glo assay (Promega, Madison, WI) in the same assay wells.
Tox21 Assay Protocol Summary:
HRE-bla ME-180 cells were dispensed at 2,000 cells per well in 6 uL of assay medium containing 0.5% dialyzed FBS into black wall/clear-bottom 1536-well plates using a Multidrop Combi (Thermo Scientific, Waltham, MA) dispenser. After the assay plates were incubated at 37C and 5% CO2 for 5 hrs, 23 nL of compounds dissolved in DMSO, positive controls or DMSO only was transferred to each well of the assay plate using a Pintool station (Kalypsys, San Diego, CA). The assay plates were incubated at 37C and 5% CO2 for 17 hrs. One uL of LiveBLAzerTM B/G FRET substrate (CCF4-AM) (Life Technologies) was added to each well using a Flying Reagent Dispenser (FRD, Aurora Discovery, San Diego, CA). After 2 hr incubation at room temperature, fluorescence intensity (405 nm excitation, 460 nm and 530 nm emissions) was measured using an Envision plate reader (PerkinElmer, Shelton, CT). For cytotoxicity, 4 ul/well of CellTiter-Glo reagent was added into the assay plates using an FRD. After 30 min incubation at room temperature, the luminescence intensity was measured using a ViewLux plate reader (PerkinElmer).
In the case of COc1ccc(COC=O)cc1, the Potency is reported as “inactive”.
In the case of CNC(=O)c1c(I)c(NC(=O)CCCCC(=O)Nc2c(I)c(C(=O)O)c(I)c(C(=O)NC)c2I)c(I)c(C(=O)O)c1I, the Potency is reported as “inactive”.
In the case of OC1OC[C@@H](O)[C@H](O)[C@H]1O (stereo not given in full), the Potency is reported as “inactive”.
In the case of CCN1CCCC(OC(=O)C(c2ccccc2)c2ccccc2)C1 (stereo not given), the Potency is reported as “inactive”.
CCn1cc(C(=O)O)c(=O)c2cc(F)c(N3CCN(C)CC3)cc21 showed an activity change, negative = cytotoxicity of -1.72% [at 15.8 µM].
In the case of Oc1ccc2c(c1)OC[C@@H](N1CCC(O)(c3ccc(F)cc3)CC1)[C@H]2O, the Potency is reported as “inactive”.
With COc1ccc2cc(C=O)ccc2c1 the Potency was “inactive”.
With O=C(O)C1CCC1 the Potency was “inactive”.
For CC/C=C\C#N, the Potency was “inactive”.
With CCCCc1ccc(N)cc1 the Potency was “inactive”.
In the case of CCC(C(=O)NC(N)=O)c1ccccc1 (stereo not given), the Potency is reported as “inactive”.
With CCCC=O the Potency was “inactive”.
In the case of CC1CCN(CCCC(=O)c2ccc(F)cc2)CC1, the Potency is reported as “inactive”.
In the case of CC1=CCC2C(C1)C2(C)C (stereo not given), the Potency is reported as “inactive”.
For COc1cc(C)cc(O)c1, the Potency was “inactive”.
With O=C(O)/C=C/c1ccc(/C=C/C(=O)O)cc1 the Potency was “inactive”.
For N#CCN(CC#N)CCN(CC#N)CC#N, the Potency was “inactive”.
With CC1=CC(=O)CCC1 the Potency was “inactive”.
With CC(C)[C@H](N)C(=O)OCCOCn1cnc2c(=O)[nH]c(N)nc21 the Potency was “inactive”.
In the case of O=C(O)c1cccc(C(=O)O)n1, the Potency is reported as “inactive”.
For CN(C)N=Nc1ccccc1, the Potency was “inactive”.
For CC(C)(O)C(=O)c1ccc(OCCO)cc1, the Potency was “inactive”.
For C=C(C)C(=O)OCCCCCCCCCCCCCCCCCC, the activity change, negative = cytotoxicity was 5.2% [at 15.8 µM].
In the case of NC(=O)c1c(Cl)cccc1Cl, the Potency is reported as “inactive”.
With O=Cc1ccccc1[N+](=O)[O-] the Potency was “inactive”.
For CCC(=O)/C=C/c1ccc(OC)cc1, the Potency was “inactive”.
In the case of CCN(CC)S(=O)(=O)c1ccc(C(=O)O)cc1, the Potency is reported as “inactive”.
With C=CCSCC1Nc2cc(Cl)c(S(N)(=O)=O)cc2S(=O)(=O)N1 (stereo not given) the Potency was “inactive”.
For CCCC(C)CO (stereo not given), the Potency was “inactive”.
In the case of C1=C\CC/C=C\CC/C=C\CC/1, the Potency is reported as “inactive”.
For NC(N)=NS(=O)(=O)c1ccc(N)cc1, the Potency was “inactive”.
For CO[Si](CCCNCCC[Si](OC)(OC)OC)(OC)OC, the Potency was “inactive”.
With C=C(C)C1CC=C(C)C(O)C1 (stereo not given) the Potency was “inactive”.
In the case of OCCCCCCO, the Potency is reported as “inactive”.
In the case of COc1cc(C(=O)N2CCOCC2)cc(OC)c1OC, the Potency is reported as “inactive”.
In the case of [O-][N+](=Nc1ccccc1)c1ccccc1, the Potency is reported as “inactive”.
In the case of Nc1nc(F)nc2c1ncn2[C@@H]1O[C@H](CO)[C@@H](O)[C@@H]1O, the Potency is reported as “inactive”.
With CCC(C)OC(=O)N1CCCCC1CCO (stereo not given) the Potency was “inactive”.
For CCCCCCOC(=O)CC(CC(=O)OCCCCCC)(OC(=O)CCC)C(=O)OCCCCCC, the Potency was “inactive”.
In the case of CC(C)COC(=O)c1ccccc1O, the Potency is reported as “inactive”.

— PubChem BioAssay (Tox21)
